Data taken from PubChem BioAssay AID1851 (National Center for Advancing Translational Sciences (NCATS), 2009).
Among all 16,000 compounds or so, about 2,600 (16%) were called active. Roughly 20% stayed inconclusive and do not appear here. The call rests on the fitted dose curve; in most records, active means well fitted curve in the direction sought with a large enough effect; inconclusive means small, poorly fitted or top-dose-only effect, or effect the other way; inactive means no such curve, though single readings can be large or run the other way. Only a sample is shown.

Each compound was assayed against Cytochrome P450 2D6 (Homo sapiens) (UniProt P10635) (assay: Cytochrome panel assay with activity outcomes). Details: recombinant CYP, pro-luciferin dealkylation, luminescence, p450-cyp2d6; series mostly up to 57.1 µM.
On the % scale 0 is the no-effect control and ±100 the full control effect.

Chain of Cytochrome P450 2D6 (Homo sapiens) (P10635 whole entry, looked up): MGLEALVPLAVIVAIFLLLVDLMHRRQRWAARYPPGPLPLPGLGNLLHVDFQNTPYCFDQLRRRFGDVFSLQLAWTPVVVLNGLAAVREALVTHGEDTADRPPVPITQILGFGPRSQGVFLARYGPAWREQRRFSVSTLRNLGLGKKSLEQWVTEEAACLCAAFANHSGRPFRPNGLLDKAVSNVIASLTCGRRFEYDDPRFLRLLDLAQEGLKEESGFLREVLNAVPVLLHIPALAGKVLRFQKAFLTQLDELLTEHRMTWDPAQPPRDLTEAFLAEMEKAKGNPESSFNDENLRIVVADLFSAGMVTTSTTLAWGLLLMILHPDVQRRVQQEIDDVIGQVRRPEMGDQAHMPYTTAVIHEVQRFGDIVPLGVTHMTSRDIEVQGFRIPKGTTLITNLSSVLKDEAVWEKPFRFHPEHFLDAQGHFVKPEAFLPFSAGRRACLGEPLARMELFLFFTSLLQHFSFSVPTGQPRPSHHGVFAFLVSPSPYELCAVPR

Structure (SMILES)	AC50	activity, negative = inhibition
Cc1nnc(C)n1/N=C/c1cccs1	inactive	–
O=C(CCc1ccccc1)NNC(=O)C1CCCCC1	inactive	–
COC(=O)CSc1ccc2nnc(-c3ccc(F)cc3)n2n1	inactive	–
NC([N-]/N=C/c1ccccn1)=[S]=[Fe].O=S(=O)(O)O	–	8.09% [at 11.4 µM] (inactive)
CC(C)(C)c1cccc(Oc2nn[nH]n2)c1	inactive	–
COc1ccc2[nH]c(=O)c(NC(N)=S)nc2c1	inactive	–
CN(C)S(=O)(=O)c1ccc(NC(=O)c2cc(F)c(F)cc2Cl)cc1	inactive	–
COc1ccccc1-c1c(C)oc2c(CN3CCN(CCO)CC3)c(O)ccc2c1=O	inactive	–
COc1ccc2[nH]cc(CCNc3ncnc4ccc(-c5ccoc5)cc34)c2c1	5.01 µM (active)	–
CCOC(=O)C1=C(C)NC(=S)NC1c1cccc(O)c1 (stereo not drawn)	inactive	–
CC(C)C1NC(=S)N(Cc2ccccc2)C1=O (stereo not drawn)	inactive	–
Nc1nc2c(c(=O)[nH]1)CN(CCCN1CCOCC1)CN2	–	0.904% [at 11.4 µM] (inactive)
O=C(c1cccc(F)c1)N1CCC2(CCN(Cc3ccccc3)CC2)CC1	7.94 µM (active)	–
COC(=O)C(NNc1ccccc1)(NC(=O)c1ccccc1F)C(F)(F)F (stereo not drawn)	inactive	–
COc1cc(N2CCOCC2)ncn1	inactive	–
CN=C(N)/N=C(\N)Nc1cc2ccccc2c2ccccc12	1.58 µM (active)	–
C[C@@]12C[C@H](O)[C@@H]3[C@H](CCC4=CC(=O)CC[C@]43C)[C@H]1CC[C@@H]2c1csc(N)n1	–	-10.6% [at 11.4 µM] (inactive)
CCOC(=O)c1cc(-c2ccc(Cl)cc2)nc2c1c(C)nn2CCC#N	inactive	–
COc1ccc(CCn2c(C)cc(C(=O)CSc3nc(N)cc(=O)[nH]3)c2C)cc1	inactive	–
CN(Cc1ccco1)c1ncnc2ccc(-c3ccccc3C(F)(F)F)cc12	10 µM (active)	–
Cc1ccc(NC(=O)C2CCN(S(=O)(=O)c3c(C)n[nH]c3C)CC2)nc1	inactive	–
O=C1COc2ccccc2CN1	inactive	–
O=S(=O)(c1ccccc1)N1CN2CN(C1)CN(S(=O)(=O)c1ccccc1)C2	–	2.33% [at 11.4 µM] (inactive)
CN(C)c1ncc2nc(-c3ccc(F)cc3)c(=O)n(Cc3cccs3)c2n1	inactive	–
COc1ccc(/C=C(/NC(C)=O)C(=O)O)cc1	inactive	–

Structure (SMILES)	AC50	activity, negative = inhibition
CC1=C(C(N)=O)C(c2cccs2)n2nc(-c3cccc(Cl)c3)nc2N1 (stereo not drawn)	inactive	–
COc1ccc(-n2c(=O)c(C)nc3cnc(OC)nc32)cc1	inactive	–
O=C(Cn1cnc2c(oc3ccccc32)c1=O)NCc1ccco1	inactive	–
CCC/C=C(\CCC)C(NS(=O)(=O)c1ccc(C(F)(F)F)cc1)c1ccc(-c2ccccc2)cc1 (stereo not drawn)	inactive	–
COC(=O)C1CSC(C(=O)OC)N1C(=O)Nc1c(C)cccc1C (stereo not drawn)	inactive	–
NC/C=C\C(=O)O	inactive	–
O=C(O)CCSCc1ccccc1	–	-5.23% [at 11.4 µM] (inactive)
CNc1cnn(-c2ccccc2)c(=O)c1Cl	inactive	–
O=c1c(Cl)c(N2CCN(S(=O)(=O)c3ccc(F)cc3)CC2)cnn1-c1cccc(Cl)c1	inactive	–
Cc1ccccc1-c1nc(-n2ccnc2)c2ccccc2n1	15.8 µM (active)	–
O=C(CNCCO)N1CCc2ccccc21	inactive	–
CN1CCN(C(=O)C(C(=O)c2ccc(F)cc2)n2ccccc2=O)CC1 (stereo not drawn)	inactive	–
CCOC(=O)C1=C(c2ccccc2)N=c2s/c(=C\c3ccc(O)cc3)c(=O)n2C1c1cccs1 (stereo not drawn)	inactive	–
CC(C)c1nnc(-c2ccc(Cl)cc2)c(N(C)C)n1	inactive	–
O=C(NCCCN1CCCC1=O)c1ccc(CNS(=O)(=O)c2ccc(F)cc2)cc1	inactive	–
COc1cccc(-c2nc(NC3CC3)c3ccccc3n2)c1	7.94 µM (active)	–
COC(=O)C/C=C\[C@H](C)[C@H](CO)NS(=O)(=O)c1ccc(C)cc1	–	-10.6% [at 11.4 µM] (inactive)
Fc1ccc(Nc2ccnc(-c3ccc4c(c3)OCO4)n2)cc1	10 µM (active)	–
CC12CCC(C(=O)Nc3ccccc3Br)(C/C1=N\O)C2(C)C (stereo not drawn)	inactive	–
Oc1ccccc1C(Sc1nc2ccccc2s1)Sc1nc2ccccc2s1	–	-20.9% [at 11.4 µM] (inactive)
O=C(Nc1ccccc1)N1CCC2(CC1)CCN(C(=O)c1ccco1)CC2	inactive	–
CC1(C)Cc2c(sc3nc(SCC(=O)NCc4ccccc4)n(-c4ccccc4)c(=O)c23)CS1	3.55 µM (active)	–
CNC(=O)[C@H]1O[C@H](n2cnc3c(NCc4cccc(I)c4)ncnc32)[C@@H](O)[C@@H]1O	inactive	–
COc1ccccc1CNc1nc(-c2cccc(C#N)c2)nc2ccccc12	10 µM (active)	–
O=C(Nc1cccc(F)c1)N1CCC2(CC1)CCN(C(=O)c1cnccn1)CC2	inactive	–

Structure (SMILES)	AC50	activity, negative = inhibition
Cc1cc2c(cc1C)NC1=C(N2)O[C@H](c2c[nH]c3ccc(COc4ccccc4)cc23)C1=O	–	-9.09% [at 11.4 µM] (inactive)
CCOc1ccc(CC(=O)Nc2sc(Cc3ccccc3)c(C)c2C(N)=O)cc1OCC	inactive	–
CC(C)NC(=O)C(C)n1cccc1C(=O)c1ccccc1 (stereo not drawn)	inactive	–
O=C1C[C@H]2C(=O)[C@@H]1[C@@H](C(=O)O)[C@H]2C(=O)O	–	11.5% [at 11.4 µM] (inactive)
COC(=O)C1CCN(c2cc(=O)n(C3CCCCC3)c(=O)[nH]2)CC1	inactive	–
Cc1ccccc1CNc1ncnc2c1ncn2[C@@H]1O[C@@H](CO)[C@H](O)[C@@H]1O	inactive	–
Cc1ccc(NC(=O)c2ccc(CSc3nnc(-c4ccncc4)n3C)cc2)cc1	inactive	–
O=S(=O)(O)c1cc(O)c2c(O)c(N=Nc3cccc4ccccc34)c(S(=O)(=O)O)cc2c1	–	-16% [at 11.4 µM] (inactive)
COC(=O)c1ccc(NC(=O)C2CCCCC2C(=O)O)cc1 (stereo not drawn)	inactive	–
c1cncc(CNc2ncncc2-c2ccc3c(c2)OCO3)c1	15.8 µM (active)	–
Cn1cccc1C(=O)N1CCC[C@@]2(CCN(c3ccccc3)C2)C1	inactive	–
Cc1onc(-c2ccccc2Cl)c1C(=O)NCC(=O)O	inactive	–
COc1cccc(-c2cc(C(F)(F)F)nc(N3CCOCC3)n2)c1	inactive	–
COc1ccc(-n2c(=O)c(-c3cccs3)nc3cnc(N4CCNCC4)nc32)cc1	inactive	–
N[C@H](C(=O)O)c1cccc(O)c1	inactive	–
CC(C)C12CN3CC(C(C)C)(CN(C1)C3c1ccco1)C2=O (stereo not drawn)	inactive	–
CS(=O)(=O)N1CCC2(CCCN(c3ncccn3)C2)CC1	15.8 µM (active)	–
O=C1CC(c2ccc(F)cc2)Cc2nc(NCC3CCCO3)ncc21 (stereo not drawn)	inactive	–
CN1CCc2cc(NC(=O)Nc3cccnc3)ccc21	25.1 µM (active)	–
CN1CCN(c2ncc3nc(CCc4ccccc4)c(=O)n(C)c3n2)CC1	inactive	–
CC1(C)C(=O)C(c2ccccc2)=C2CN3C(=O)N(CCc4ccccc4)C(=O)C3(Cc3ccc(F)cc3)C=C21 (stereo not drawn)	inactive	–
NCCCCCc1nnc(SCc2ccccc2Cl)o1	11.2 µM (active)	–
CCCC[C@@H]1CN2[C@H](c3ccc(Br)cc3)[C@@H](C)CC[C@H]2C(=O)O1	–	-5.55% [at 11.4 µM] (inactive)
COc1ccc(NC(=O)N2CC3(CCN(C(=O)c4ccc(OC)cc4)CC3)C2)cc1	inactive	–
COc1ccc(N(CC(=O)O)N=O)cc1	–	8.99% [at 11.4 µM] (inactive)

Structure (SMILES)	AC50	activity, negative = inhibition
COC(=O)C/C=C\[C@@H](C)[C@@H]1C=C[C@H](OC(C)=O)[C@H](COC(C)=O)O1	–	13.8% [at 11.4 µM] (inactive)
CSc1nncc(-c2ccc(F)c(F)c2)n1	inactive	–
CCOC(=O)c1cc(C#N)c(Oc2ccccc2OC)nc1-c1ccccc1	inactive	–
CC1=C(C(=O)OCc2ccccc2)C(c2cccnc2)c2c(n(C)c(=O)n(C)c2=O)N1 (stereo not drawn)	inactive	–
CCCCN1C(=O)C(NC(=O)CC(C)C)(C(F)(F)F)C2=C1CC(C)(C)CC2=O (stereo not drawn)	inactive	–
Oc1ccc(CNCc2ccccc2)c2cccnc12	1.58 µM (active)	–
Clc1ccc(SCc2cc(-c3ccccc3)no2)cc1	inactive	–
NS(=O)(=O)c1ccc(N=Nc2nc3[nH]c(=O)[nH]c(=O)c3[nH]2)cc1	–	15.1% [at 11.4 µM] (inactive)
CC(=O)N1CCC2(CC1)CCN(C(=O)Nc1cccc(F)c1)CC2	3.16 µM (active)	–
CCCC(=O)Nc1c(C)n[nH]c1C	inactive	–
COC(=O)c1[nH]c2ccc(Br)cc2c1NC(=O)CN1CCCc2ccccc21	inactive	–
CCN(CC)S(=O)(=O)c1ccc(NC(=O)COC(=O)c2ccc(Br)o2)cc1	3.16 µM (active)	–
Cc1cccc(N/C(=N\S(=O)(=O)c2ccccc2)C(F)(F)F)c1	inactive	–
Cc1ccc(N(CC(N)=O)C2SC(=O)N(Cc3cccc(C(=O)O)c3)C2=O)cc1 (stereo not drawn)	inactive	–
COc1ccc2c(c1)c(CC(=O)O)c(C)n2Cc1ccc(Cl)cc1	inactive	–
N[C@@H](CSCc1ccc(I)cc1)C(=O)O	–	3.9% [at 11.4 µM] (inactive)
CCc1ccc(/C=C\C(=O)N2CCc3ccccc3C2)cc1	inactive	–
COc1ccc(CCNC(=O)CCN2C(=O)C(C)Oc3ccc(C)cc32)cc1OC (stereo not drawn)	inactive	–
Cc1ccc(CS(=O)(=O)CCC(=O)N2CCOCC2)cc1	inactive	–
CC1CC2(CCCCC2)N2C(=O)C(=O)c3cccc1c32 (stereo not drawn)	7.94 µM (active)	–
O=C(CCS(=O)(=O)c1cccc2nsnc12)NC1CCCCC1	inactive	–
CC[C@H](C)N(C)C(=O)c1cc2ccccc2c(-c2ccccc2Cl)n1	inactive	–
COC(=O)N1CCC2(CCN(Cc3cc(C(F)(F)F)cc(C(F)(F)F)c3)CC2)CC1	10 µM (active)	–
